# ANO1 block: inhibitors of mouse TMEM16A calcium-activated chloride channel; normalized B-score (activity score, 25-100; higher = stronger inhibition) at 10 µM; HEK293 TMEM16A/YFP iodide influx fluorescence, ionomycin; AID 588511; hit rate 1.2% among 310,000;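 active = ratio plate-corrected score three or more library SD toward inhibition, starting fluorescence score within five deviations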;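 note: score derived from kinetic fluorescence span divided by baseline fluorescence per well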
# CHT inh: human CHT choline transport inhibition | AID 488975 | B-score at 10 µM | CHT-expressing cells, membrane potential dye, choline response; stronger effect = lower value | hit rate 0.86% among 310,000;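 active = B-score over 3 SD under the library average, and starting fluorescence ratio not unusually high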;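 note: choline stimulus applied at its EC90 after an EC20 pre-addition; B-score computed on integrated fluorescence ratio after choline addition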
# ANO1 activ: activates or potentiates the mouse TMEM16A chloride channel; AID 623877; hit rate 0.3% among 340,000; B-score at 10 µM; HEK293 TMEM16A/YFP-H148Q/I152L, iodide quench fluorescence; stronger effect = lower value;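 active = fluorescence-ratio B-score plate-corrected deviation score at least 3 library SD below zero, with starting fluorescence score within 5 deviations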;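 note: channel opened by trigger with iodide after compound preincubation; score built on the fluorescence ratio of max minus min over baseline; more negative score means more quench and so TMEM16A activation or potentiation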
# CHT allo act: allosteric activators of human choline transporter CHT | Q9GZV3 | CHT-expressing cells, membrane potential dye, choline EC20; stronger effect = higher value; LV-AA mutant CHT in HEK293 cells | hit rate 0.49% among 310,000 | B-score at 10 µM;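 active = initial fluorescence not abnormally high and integrated response B-score, plate-corrected, over 3 SD above library mean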
# CHT block conf: human CHT inhibition, confirmatory screen; shares compounds with CHT inh; CHT-expressing cells, choline membrane potential dye; LV-to-AA substituted CHT, HEK293 cells; CHT activity remaining % of control (stronger effect = lower value), % at 10 µM; hit rate 70% among 2,400; AID 493221;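 active = choline transporter activity left, mean of duplicates at 10 µM, below buffer-only control mean minus 3 SD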;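 note: depolarization triggered by choline at its EC90 following an EC20 pre-addition; 0% = hemicholinium-3 full block and 100% = buffer-only control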
# HEK293 MPD ctr: activity in parental HEK293 cells lacking CHT | shares compounds with CHT inh | membrane potential dye, choline response; active = decrease or increase beyond buffer ±3SD | membrane potential ratio readout (active if shifted either direction beyond buffer ±3SD; no single direction) at 10 µM | hit rate 4% among 2,400 | AID 493222;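 note: parental cells lack the transporter so any hit is non-specific; ratio is peak minus trough fluorescence over baseline after EC90 choline challenge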
# TMEM16A reconf: TMEM16A (mouse) chloride channel inhibition, re-confirmation | inhibition, % at 10 µM | shares compounds with ANO1 block | hit rate 39% among 2,300 | HEK293 TMEM16A/YFP-H148Q, iodide quench fluorescence; ionomycin added to raise cell calcium;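 active = mean duplicate percent inhibition, scaled so buffer wells are 0 and the reference blocker 100, over three buffer SD above buffer mean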
# TMEM16A Ca cntr: counter-screen for TMEM16A inhibitors: effect on calcium mobilization. calcium response (% of ionomycin), % at 10 µM. TMEM16A/YFP HEK293, Fluo4 calcium mobilization. hit rate 2% among 2,300. shares compounds with ANO1 block;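 active = duplicate-averaged calcium signal over 20% of the ionomycin maximum, relative to buffer baseline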;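 note: each well's signal is peak minus trough fluorescence divided by its pre-addition baseline; 0% = buffer wells and 100% = ionomycin wells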
# YFP-HEK293 quench: parental YFP-HEK293 iodide quench counter-screen activity. shares compounds with ANO1 block. ionomycin. YFP ratio F(max-min)/F0 at 10 µM. 2,300 tested, under 10 active. AID 652233;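 active = yellow fluorescent protein signal ratio exceeding the buffer control mean by over 5 SD of those controls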;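 note: ratio is mean of duplicate wells from kinetic YFP trace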
# ClC-1 inh: selectivity of TMEM16A inhibitors: inhibition of rat ClC-1 chloride channel; CHO ClC-1-YFP, iodide influx fluorescence quench; iodide control reads 0, buffer control 100; shares compounds with ANO1 block; ratio percent, % at 10 µM; 2,300 tested, under 10 active;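 active = duplicate-mean ratio percent above the mean of iodide-only control wells, which defines zero, plus 5 of their SD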;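 note: higher percent means stronger block of ClC-1 iodide influx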
# Target sequence (P35524 whole entry, looked up): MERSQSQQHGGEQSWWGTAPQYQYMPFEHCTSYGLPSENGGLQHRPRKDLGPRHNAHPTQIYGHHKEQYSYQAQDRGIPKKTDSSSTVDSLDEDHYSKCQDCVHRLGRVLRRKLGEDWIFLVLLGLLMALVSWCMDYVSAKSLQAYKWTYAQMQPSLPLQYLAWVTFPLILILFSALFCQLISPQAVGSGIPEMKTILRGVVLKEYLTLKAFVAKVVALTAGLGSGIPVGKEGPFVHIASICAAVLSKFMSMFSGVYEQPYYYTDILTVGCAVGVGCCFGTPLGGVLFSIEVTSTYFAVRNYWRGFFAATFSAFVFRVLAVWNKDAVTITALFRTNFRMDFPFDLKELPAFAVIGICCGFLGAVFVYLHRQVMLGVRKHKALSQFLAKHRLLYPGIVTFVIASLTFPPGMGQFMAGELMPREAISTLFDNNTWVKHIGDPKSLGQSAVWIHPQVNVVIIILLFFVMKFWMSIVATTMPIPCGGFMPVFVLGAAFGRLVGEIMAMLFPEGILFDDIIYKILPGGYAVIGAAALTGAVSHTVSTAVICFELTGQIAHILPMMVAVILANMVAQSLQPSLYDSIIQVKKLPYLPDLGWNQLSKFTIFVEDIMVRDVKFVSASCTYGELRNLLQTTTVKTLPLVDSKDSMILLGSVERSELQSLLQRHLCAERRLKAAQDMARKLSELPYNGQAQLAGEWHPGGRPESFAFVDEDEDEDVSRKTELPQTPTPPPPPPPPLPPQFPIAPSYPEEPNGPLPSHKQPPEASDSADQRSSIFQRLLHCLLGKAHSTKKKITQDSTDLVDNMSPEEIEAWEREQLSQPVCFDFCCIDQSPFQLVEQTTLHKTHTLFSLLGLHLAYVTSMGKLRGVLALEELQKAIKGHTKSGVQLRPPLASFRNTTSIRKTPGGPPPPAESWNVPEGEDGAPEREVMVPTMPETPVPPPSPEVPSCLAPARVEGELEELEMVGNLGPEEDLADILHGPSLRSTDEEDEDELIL
# * hit, by the source's call; i = inactive; . = no result shown. Sampled rows, rich in hits. Any-hit rate of the full collection: about 2.3%.
SMILES,ANO1 block,CHT inh,ANO1 activ,CHT allo act,CHT block conf,HEK293 MPD ctr,TMEM16A reconf,TMEM16A Ca cntr,YFP-HEK293 quench,ClC-1 inh
Cc1cccc(C(=O)Nc2sc(-c3ccccc3)cc2C(=O)O)c1,25*,-6.3*,i,i,53%*,i,i,i,-0.85,0
Cc1ccc(C)c(S(=O)(=O)C(C#N)c2nc3ccccc3nc2N2CC(C)OC(C)C2)c1 (stereo unspecified),25*,-8.1*,i,i,41%*,i,18%*,i,-1,-18
N#CC(C#N)=c1ccc2c(c1)N1C3=C(CCCC3)CC3CCCCC31N=2 (stereo unspecified),25*,-11*,i,i,62%*,i,i,i,-0.85,-1
CC(=O)c1ccc(OC(C)C(=O)OCC(=O)NCCc2ccccc2)cc1 (stereo unspecified),.,.,i,.,.,.,.,.,.,.
CCOc1ccc(N(Cc2nnc3n2CCCCC3)C(=O)Nc2cccc(C)c2)cc1,i,i,i,i,.,.,i,i,-0.96,-2
FC(F)(F)c1cccc(-c2nc3nc(Cl)c(Cl)nc3[nH]2)c1,25*,-7.8*,i,i,50%*,i,31%*,i,-0.99,-19
CN(C)c1ccc(-c2noc(C3CCN(S(=O)(=O)c4cccc(Cl)c4)CC3)n2)cc1,i,i,i,i,.,.,.,.,.,.
CC1(C)CC(=O)C/C(=N\NC(=O)C2C3CCCCC32)C1 (stereo unspecified),i,i,i,i,.,.,.,.,.,.
O=S(=O)(Nc1nc2ccccc2nc1Cl)c1cccc(C(F)(F)F)c1,25*,-5.2*,i,i,i,i,21%*,i,-1.1,-10
Cc1ccc[n+](CC(=O)Nc2ccc([N+](=O)[O-])cc2Cl)c1,i,i,i,i,.,.,.,.,.,.
COc1cccc(CN(C)C(=O)c2cc(-c3ccc(OC)c(OC)c3)nc3ccccc23)c1,i,i,i,i,.,.,.,.,.,.
O=C(Nc1cc(S(=O)(=O)N2CCCCC2)ccc1O)c1ccccc1NS(=O)(=O)c1ccc(F)c(F)c1,25*,-9.4*,i,i,28%*,i,50%*,i,-0.8,-10
O=C1NC[C@@H](c2ccccc2)OC(=O)[C@@H](Cc2ccc(F)cc2)C/C=C\C[C@@H]1CC(=O)N(CCO)Cc1ccccc1,.,.,i,.,.,.,.,.,.,.
O=C(O)C1=CC[C@@H](c2ccc(Cl)cc2)N(S(=O)(=O)c2ccc(Cl)cc2)[C@H]1c1ccc(F)cc1,100*,-6.3*,i,i,58%*,i,i,i,-0.97,-28
CCCC(=O)Nc1c2c(nn1-c1ccc(C)cc1)CS(=O)(=O)C2,100*,-6.1*,i,i,i,i,i,i,-1,-10
CC1OC(CC(=O)O)CC2=C1C(=O)c1c(O)cccc1C2=O (stereo unspecified),.,.,i,.,.,.,.,.,.,.
Cc1ccc2c(c1)C1C3CCC(C3)C1S(=O)N2 (stereo unspecified),i,i,i,i,.,.,.,.,.,.
CN(C)c1nnnn1-c1ccccc1Oc1ncc(C(F)(F)F)cc1Cl,i,i,i,i,.,.,.,.,.,.
C=CCc1ccc(O)c(-c2cc(CC=C)ccc2O)c1,100*,-9.9*,i,i,36%*,i,32%*,i,-0.88,-4
O=C(C[n+]1ccc(/C=N/O)cc1)NC1CCCCC1,i,i,i,i,.,.,.,.,.,.
O=C(Cn1c(-c2ccccc2)c[n+]2ccsc12)c1ccccc1,i,i,i,i,.,.,.,.,.,.
O=C1C2C(C(=O)N1/N=C/c1cc(Br)cc([N+](=O)[O-])c1O)C1C=CC2C12CC2 (stereo unspecified),i,-7.6*,i,i,43%*,i,19%*,i,-0.64,9
CC(=O)c1cccc(NC(=O)c2ccoc2C)c1,i,i,i,i,.,.,.,.,.,.
CCCCc1c(O)c2ccccc2[nH]c1=O,i,i,i,i,.,.,.,.,.,.
N#Cc1c(C(F)(F)F)cc(-c2cccc(Cl)c2)[nH]c1=O,25*,-5.2*,i,i,i,i,28%*,i,-1.1,-8
SMILES,ANO1 block,CHT inh,ANO1 activ,CHT allo act,CHT block conf,HEK293 MPD ctr,TMEM16A reconf,TMEM16A Ca cntr,YFP-HEK293 quench,ClC-1 inh
O=c1cc(-c2ccccc2)nc2c(-c3ccccc3)c(C(F)(F)F)[nH]n12,100*,-5.7*,i,i,69%*,i,58%*,i,-0.97,-10
Cc1c(C(=S)NC(=O)C2CC2)c(=O)n(-c2ccccc2)n1C,i,i,i,i,.,.,.,.,.,.
CCCCSc1nc(C)cc(C)c1S(=O)(=O)c1ccccc1C,100*,-7.6*,i,i,i,i,22%*,i,-1,-8
Cc1csc(C(C#N)C(=O)c2cc3ccccc3o2)n1 (stereo unspecified),25*,-5.3*,i,i,61%*,i,30%*,i,-1.1,-26
O=C(CSCc1nc2ccccc2[nH]1)N1CCN(c2ccc(F)cc2)CC1,25*,-5*,i,i,i,i,20%*,i,-0.98,-16
COc1ccc(-c2nc(CN3CCN(c4ncnc5ccccc45)CC3)c(C)o2)c(OC)c1,100*,-5.1*,i,i,52%*,i,20%*,i,-1.1,-15
Cc1cc(OC(C)C(=O)NCCN2CCOCC2)c2c(C)cc(=O)oc2c1 (stereo unspecified),i,i,i,i,.,.,.,.,.,.
Cn1cc(C(=O)NC2CCCCC2)c(=O)c2cc(S(=O)(=O)N3CCCC3)ccc21,i,i,i,i,.,.,.,.,.,.
COC(=O)c1ccc(O)c(Sc2cc(C(=O)OC)ccc2O)c1,100*,-5.3*,i,i,i,i,19%*,i,-1.2,-4
Cc1ccc2[nH]c3c(c2c1)CN(C)CC3,i,i,i,i,.,.,.,.,.,.

# Compound activity: PubChem BioAssay, Johns Hopkins Ion Channel Center
